Screens deposited in PubChem by National Center for Advancing Translational Sciences (NCATS).
BLM inh: blocks DNA unwinding by human BLM helicase | 350,000 tested, 0.2% active | Potency, µM (series often up to 56.1 µM), without a hit: top-dose activity change, negative = inhibition, usual class: inhibitors | P54132 | recombinant BLM DNA unwinding, fluorescence dequenching | AID 2528;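 note: plate controls were vehicle for no effect and no enzyme for full effect; nearly all actives have a fitted effect of over 35% in size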
RECQ1 inh-1: RECQ1 (human) helicase inhibition | P46063 | RECQ1 DNA unwinding, red fluorescence kinetic read | Potency, µM (titrated, usually from 57.3 µM), for the others: at the highest dose activity, negative = inhibition, hits mostly inhibitors | 240,000 tested, 0.54% active;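 note: plate controls were vehicle for no effect and no enzyme for full effect; nearly all actives have a fitted effect of over 30% in size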
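50 nM RECQ1T1 preincubated 15 min with compound in Tris pH 8.0 buffer with MgCl2, DTT, Tween-20 and 2.5 ug/ml poly(dI-dC); started with 200 nM TAMRA/BHQ-2 forked duplex and 2 mM ATP. Unwinding read as fluorescence (525/598 nm), two reads 2 h apart.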
FEN1 inh: human FEN1 inhibition. Recombinant FEN1 flap cleavage, fluorescence, 15 min. 390,000 tested, 0.35% active. Potency, µM (titrated, usually from 114 µM), for inactives: at the highest dose activity change, negative = inhibition, usual class: inhibitors; note: nearly all actives have a fitted effect of over 65% in size
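Concentration–response screening of FEN1 (10 nM): 15 min compound preincubation at room temperature, reaction started with 50 nM substrate and read at 0 and 15 min. Corrected, normalized data were fitted by a four-parameter Hill equation.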
APE1 inh: APE1 (human) endonuclease inhibition; P27695; 350,000 tested, 0.35% active; AID 2517; recombinant APE1, TAMRA/BHQ-2 abasic DNA cleavage fluorescence; Potency, µM (highest dose often 65.8 µM), inactives show at the top dose activity change, negative = inhibition, usual class: inhibitors;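 note: plate controls were vehicle for no effect and reference inhibitor for full effect; nearly all actives have a fitted effect of over 55% in size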
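Substrate: short duplex with […] THF abasic site, 5'-TAMRA and 3'-BHQ-2, 50 nM final. APE1 at 0.75 nM, preincubated 15 min RT with compound. Fluorescence increase from first to third read measured activity.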
TDP1 block: blocks human tyrosyl-DNA phosphodiesterase 1; AID 485290; Q9NUW8; Potency, µM (titrated, usually from 130 µM), for inactives: at the highest dose activity change, negative = inhibition, actives largely listed as inhibitors; recombinant TDP1, AlphaScreen DNA substrate cleavage; 350,000 tested, 0.28% active; note: nearly all actives have a fitted effect of over 40% in size
Target sequence (Q9NUW8 whole entry, looked up): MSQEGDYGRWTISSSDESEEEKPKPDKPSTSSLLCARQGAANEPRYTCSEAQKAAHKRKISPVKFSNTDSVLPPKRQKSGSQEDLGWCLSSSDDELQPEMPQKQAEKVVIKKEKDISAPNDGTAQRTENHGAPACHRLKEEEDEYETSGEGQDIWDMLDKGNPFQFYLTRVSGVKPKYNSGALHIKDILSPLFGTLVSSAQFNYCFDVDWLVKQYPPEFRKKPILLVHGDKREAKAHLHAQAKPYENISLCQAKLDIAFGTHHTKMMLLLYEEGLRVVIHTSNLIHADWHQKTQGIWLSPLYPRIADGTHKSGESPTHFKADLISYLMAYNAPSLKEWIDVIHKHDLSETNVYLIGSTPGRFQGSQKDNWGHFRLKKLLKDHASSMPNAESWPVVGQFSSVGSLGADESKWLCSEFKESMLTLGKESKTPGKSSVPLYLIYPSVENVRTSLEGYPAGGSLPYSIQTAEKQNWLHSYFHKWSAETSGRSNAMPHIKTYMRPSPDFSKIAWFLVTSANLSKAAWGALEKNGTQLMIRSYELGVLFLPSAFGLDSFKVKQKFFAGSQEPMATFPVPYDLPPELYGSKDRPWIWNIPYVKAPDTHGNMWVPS
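Recombinant E. coli-expressed Tdp1 (1 nM) preincubated with compound 15 min at RT, then 5'-biotin/3'-phosphotyrosine-FITC DNA substrate (15 nM) added for 5 min. AlphaScreen beads (10 ug/ml) added, 10 min RT; tyrosine-FITC cleavage read as signal loss.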
RECQ1 conf: confirmation of human RECQ1 helicase inhibitors | shares compounds with RECQ1 inh-1 | RECQ1 helicase DNA unwinding, fluorescence | Potency, µM (titrated, usually from 229 µM), for inactives: at the top dose activity change, negative = inhibition, hits mostly inhibitors | 610 tested, 28% active | AID 2708; note: nearly all actives have a fitted effect of over 45% in size
ADP FP counter: counter-screen for RECQ1 inhibitors: ADP displacement; shares compounds with RECQ1 inh-1; ADP fluorescence polarization displacement counterscreen; Potency, µM (series often up to 228 µM), inactives show at the highest dose activity change, negative = inhibition, usual class: inhibitors; 530 tested, 27% active; AID 2711; note: nearly all actives have a fitted effect of over 45% in size
RECQ1 inh-2: confirmation of human RECQ1 helicase inhibitors | shares compounds with RECQ1 inh-1 | recombinant RECQ1 DNA unwinding, red fluorescence | Potency, µM (top dose mostly 119 µM), without a hit: top-dose activity, negative = inhibition, hits mostly inhibitors | 1,100 tested, 15% active; note: nearly all actives have a fitted effect of over 50% in size
* hit, by the source's call; i = inactive; ? = inconclusive; · = no result given; [ ] = remark or other dose. Compounds with a hit are over-represented: about 0.92% of the library has one in this group of screens. Calls come from the whole dose curve; as a rule, active = well fitted curve in the direction sought with a large enough effect; inconclusive = small, poorly fitted or top-dose-only effect, or another doubt; inactive = no such curve, though single readings can be large; an effect the other way counts as inactive or inconclusive. Unless noted, % is set by controls: 0 for no effect and ±100 for the full control effect; potency is the fitted concentration of half-maximal effect.

SMILES	BLM inh	RECQ1 inh-1	FEN1 inh	APE1 inh	TDP1 block	RECQ1 inh-2	others
CC(C)NCC(O)c1ccc(O)c(O)c1 (configuration not stated)	-1%	-2%	5%	-4%	-9%[56.1 µM]	·
O=C1NC(=Nc2ccc(O)cc2)S/C1=C\C=C\c1ccco1	-24%	?	-15%	?	-11%	?
COc1ccc(-n2c(=O)cnc3cnc(OC)nc32)cc1	-1%	-12%	·	-8%	·	·
Cc1cc(C(=O)CSc2nnc(-c3ccccc3)n2-c2ccccc2)c(C)n1-c1ncn[nH]1	-11%	35µM*	-33%	1%	-11%	?
CNC(=O)C1(C(F)(F)F)C/C(=C\Cc2ccccc2)CCCO1 (configuration not stated)	-1%	3%	-1%	2%	4%	·
O=C1/C(=C\c2ccc(O)c(O)c2)Oc2cc(O)ccc21	-8%	20µM*	·	?	17%	56µM*
COC(=O)c1c(NC(=O)/C=C/C(=O)O)sc(C)c1-c1ccc(C(C)C)cc1	-5%	?	-1%	-3%	5%	-45%
C=CCn1c(=O)/c(=C/c2ccc(C)o2)s/c1=C(/C#N)C(=O)c1ccccc1	-16%	32µM*	-5%	-3%	6%	?
Cc1cccc(C(=O)Nc2ccc(C(=O)/C=C/c3cccnc3)cc2)c1	-15%	1.1µM*	-15%	3%	2%	?	RECQ1 conf=-8%[114 µM]
O=C(O)c1cccc(Cn2c(Cl)c(/C=N/NC(=O)c3cc4ccccc4cc3O)sc2=O)c1	8.9µM*	4.5µM*	18µM*	?	·	·	RECQ1 conf=?;ADP FP counter=7%[91.9 µM]
CN1/C(=C\C(=O)COC(=O)Cn2nnc(-c3ccccc3)n2)C(C)(C)c2ccccc21	-15%	?	?	-10%	-1%	45µM*
O=C(C[C@@H]1C/C=C\C[C@H](NC(=O)OCC2c3ccccc3-c3ccccc32)C(=O)OC[C@@H]2CCCN2C1=O)N[C@@H](CO)Cc1ccccc1	·	·	-18%	-35%	-11%	·
CC(NC(=O)c1cnc2ccccc2n1)c1ccccc1 (configuration not stated)	-12%	·	-10%	-8%	·	·
CCCCCCCCCc1ccc(OCCOCCO)cc1	·	·	·	-1%	·	·
CCCN(CCC)C(=O)c1ccc2c(=O)n(Cc3ccco3)c(=S)[nH]c2c1	?	?	-7%	?	0%	-15%
CCn1c2ccccc2c2cc(/C=C3/C=Cc4ccccc43)ccc21	·	·	-23%	·	·	·
O=C(N/N=C/c1cc(Br)c(O)c(Br)c1O)c1ccc2c(c1)OCCO2	-13%	·	5%	-15%	4%	·
N#Cc1ccc(Nc2nn3c(=O)c4ccccc4nc3s2)cc1	·	·	·	-39%	·	·
C/C(CCN1CCCc2nc(C)c(C)cc21)=N\O[C@@H](C)c1cn([C@H](CO)Cc2ccccc2)nn1	4%[12.4 µM]	1%[11.5 µM]	·	?	5%[21 µM]	·
CCOc1ccc(NC(=O)c2ccc(N)cc2)cc1	3%	0%	9%	-3%	-8%	·
O=C(CSC1=NC(=O)C(Cc2ccccc2)C(=O)N1)NC1CCCCC1 (configuration not stated)	-1%	2%	7%	1%	3%	·
Cc1cc2[nH]c3c(=O)n(Cc4ccccc4F)ncc3c2s1	·	·	·	·	0%	·
CC1CCN(S(=O)(=O)c2ccc3c(c2)CCN3C(=O)CCC(=O)O)CC1	1%	-1%	-4%	-1%	5%	·	RECQ1 conf=4%;ADP FP counter=-1%
CCOc1ccc(C(=O)Nc2cccc(-c3cc4ccccc4oc3=O)c2)cc1[N+](=O)[O-]	-10%	25µM*	2%	-11%	2%	?
O=C(c1ccc(Cl)cc1)N1CCN(c2cccc3[nH]ccc23)CC1	3%	?	0%	?	5%	-4%
